The text below walks through data of PubChem BioAssay (EPA / NIEHS).

Calls of active or inactive are those of the source. How the source made its calls: active means hit-call score of the fitted dose curve at least 0.9, where 1 is the maximum; inactive means score below 0.9.

Experiment [1] deals with CCAAT/enhancer-binding protein beta (Homo sapiens) (UniProt P17676). The experiment in a line: ATG_C_EBP_CIS: Attagene CIS-FACTORIAL HepG2 Assay for human CCAAT/Enhancer Binding Protein (C/EBP) beta (AID 2282927). The settings on record: HepG2 Attagene cis-factorial transcription factor reporter; actives raise or lower the signal. The method, boiled down:
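Transiently transfected HepG2 (MRTU library, endogenous TF-driven promoters); 24 h dosing; total RNA → oligo(dT) RT → PCR → 6-FAM primer extension → HpaI digest → CE; fit bidirectionally vs DMSO.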

Experiment [2] can be described thus: ATG_CMV_CIS: Attagene CIS-FACTORIAL HepG2 Assay for human CMV (Internal Marker) (AID 2282928).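 Further: endpoint acts as a background internal control marker rather than a target.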 To be noted: HepG2 CMV promoter reporter, transcription factor profiling; actives raise or lower the signal. The procedure, abridged: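 Fluorescence intensity of RT-PCR-derived reporter fragments, resolved by capillary electrophoresis, gives the signal. HepG2 liver cells bearing transfected cis-element reporters were treated 24 h; activity in either direction was fit relative to DMSO-treated controls.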

Experiment [3] in a line: ATG_DR4_LXR_CIS: Attagene CIS-FACTORIAL HepG2 Assay for human Liver X Receptor (LXR), DR4 submotif (AID 2282929). The settings on record: HepG2 Attagene DR4 cis-reporter, mRNA transcription; actives raise or lower the signal. The procedure, abridged:
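HepG2, transient MRTU transfection, cis-element (DR4) promoter; 24 h compound exposure; total RNA → oligo(dT) RT → PCR → 6-FAM primer extension → HpaI cut → CE. Gain/loss vs DMSO, bidirectional fit.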

Experiment [4] can be described thus: ATG_AP_1_CIS: Attagene CIS-FACTORIAL HepG2 Assay for human Activator Protein 1 (AP-1) (AID 2282931). The settings on record: HepG2 Attagene cis-factorial AP-1 reporter mRNA; actives raise or lower the signal. The method, boiled down: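 Transient MRTU transfection of HepG2 → 24 h chemical treatment → RNA isolation, RT-PCR, 6-FAM labelling, HpaI digest → capillary electrophoresis. Fit: bidirectional, DMSO negative control.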

The nature of experiment [5]: ATG_BRE_CIS: Attagene CIS-FACTORIAL HepG2 Assay for human Bone Morphogenetic Protein (BMP) Response Element (BRE) (AID 2282933). To be noted: HepG2 BMP response element reporter, Attagene transcription factor profiling; actives raise or lower the signal. The method, boiled down:
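Endogenous transcription factor activity read in transiently transfected HepG2 cells after 24 h chemical exposure. Bidirectional curve fitting against DMSO; readout is reporter transcript level by RT-PCR with capillary electrophoresis of labelled products.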

The target of experiment [6] is Retinoic acid receptor alpha (Homo sapiens) (UniProt P10276). The experiment in a line: ATG_DR5_RAR_CIS: Attagene CIS-FACTORIAL HepG2 Assay for human Retinoic Acid Receptor Alpha (RARE), DR5 submotif (AID 2282934).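 On AC50: reporter responds to endogenous RAR alpha beta and gamma in HepG2 not RARA alone.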 The settings on record: HepG2 Attagene cis-factorial RARE DR5 reporter, mRNA; actives raise or lower the signal. The procedure, abridged:
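Read-out: DR5-driven reporter transcript measured by RT-PCR, 6-FAM primer extension, HpaI digest and capillary electrophoresis. Human HepG2 liver cells carry transiently transfected cis-element reporter constructs; dosing lasts 24 h. Gain or loss of signal fitted against DMSO baseline.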

The target in experiment [7] is Transcription factor E2F1 (Homo sapiens) (UniProt Q01094). The experiment in a line: ATG_E2F_CIS: Attagene CIS-FACTORIAL HepG2 Assay for human E2F Transcription Factor 1 (AID 2282935). The settings on record: HepG2 Attagene cis-reporter, E2F reporter RNA transcripts; actives raise or lower the signal. The procedure, abridged:
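Transient MRTU transfection of HepG2; 24 h compound exposure; RNA → oligo(dT) RT → PCR → FAM label → HpaI cut → CE fluorescence. Gain/loss of signal fit against DMSO.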

Experiment [8] is described as follows: ATG_E_Box_CIS: Attagene CIS-FACTORIAL HepG2 Assay for human Enhancer Box (E-box) (AID 2282936). The settings on record: HepG2 E-box cis-reporter transcription, actives raise or lower the signal. The method, boiled down:
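Transiently transfected HepG2, endogenous TF-driven reporters, 24 h dosing. Readout: RT-PCR plus capillary electrophoresis of fluorescent reporter fragments. Gain or loss of signal fitted bidirectionally against DMSO baseline.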

A short description of experiment [9]: ATG_M_61_CIS: Attagene CIS-FACTORIAL HepG2 Assay for M61 Transcription Factor (Internal Marker) (AID 2282937). To be noted: HepG2 Attagene CIS-FACTORIAL M61 internal marker reporter; actives raise or lower the signal. The method, boiled down: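 Human liver HepG2, transient MRTU transfection (cis promoter elements), 24 h compound. Total RNA → oligo(dT) RT → PCR → FAM label → HpaI → CE. Internal background marker; bidirectional fitting, DMSO = baseline.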

Experiment [10] in a line: ATG_EGR_CIS: Attagene CIS-FACTORIAL HepG2 Assay for human Early Growth Response 1 (EGR1) (AID 2282938). To be noted: HepG2 Attagene CIS-FACTORIAL EGR reporter mRNA; actives raise or lower the signal. The method, boiled down: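 Transient transfection of human HepG2 with multiple cis-regulated reporter units, chemical exposure 24 h, total RNA isolated. Reverse transcription, PCR, fluorescent labelling and capillary electrophoresis quantify reporter transcripts; activity fitted bidirectionally against DMSO.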

A short description of experiment [11]: ATG_M_19_CIS: Attagene CIS-FACTORIAL HepG2 Assay for M19 Transcription Factor (Internal Marker) (AID 2282939). To be noted: HepG2 Attagene CIS-FACTORIAL M19 internal marker reporter; actives raise or lower the signal. The procedure, abridged: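 Internal marker readout, fitted in both directions against DMSO, from HepG2 cells carrying transfected cis-element reporter constructs; RT-PCR and capillary electrophoresis of reporter mRNA after 24 h exposure.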

The nature of experiment [12]: ATG_ERE_CIS: Attagene CIS-FACTORIAL HepG2 Assay for Estrogen Response Element (ERE) (AID 2282940). To be noted: HepG2 ERE cis-reporter, Attagene RNA transcript; actives raise or lower the signal. The procedure, abridged: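 After 24 h compound treatment, RNA from transfected HepG2 cells was reverse-transcribed, reporter cDNA PCR-amplified, FAM-labelled, HpaI-cut and resolved by capillary electrophoresis. ERE-driven cis reporter transcripts reflect endogenous factors; gain or loss scored against DMSO.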

The nature of experiment [13]: ATG_Ets_CIS: Attagene CIS-FACTORIAL HepG2 Assay for human Erythroblast Transformation Specific (ETS) (AID 2282941). To be noted: HepG2 ETS cis-reporter transcription, actives raise or lower the signal. The method, boiled down:
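Multiplexed reporter transcript profiling: HepG2, 24 h treatment, total RNA to cDNA, PCR, 6-FAM labelling, HpaI cut, capillary electrophoresis. Gain- or loss-of-signal fitted against DMSO.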

Experiment [14] addresses Hepatocyte nuclear factor 3-beta (Homo sapiens) (UniProt Q9Y261). The experiment in a line: ATG_FoxA2_CIS: Attagene CIS-FACTORIAL HepG2 Assay for human Forkhead box A2 (FOXA2) (AID 2282942). To be noted: HepG2 cis-reporter transcription factor activity, 24 h; actives raise or lower the signal. The method, boiled down: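 Transient MRTU transfection of HepG2 liver cells; 24 h treatment; total RNA → oligo(dT) RT → PCR → FAM primer extension → HpaI cut → CE. Bidirectional fit vs DMSO.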

Experiment [15] can be described thus: ATG_FoxO_CIS: Attagene CIS-FACTORIAL HepG2 Assay for human Forkhead box O (FoxO) (AID 2282943). The settings on record: HepG2 Attagene cis-reporter, FoxO element, mRNA; actives raise or lower the signal. The procedure, abridged:
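Read-out: fluorescence of 6-FAM-labelled reporter cDNA fragments resolved by capillary electrophoresis. Transiently transfected HepG2 cells were dosed for 24 h; activity fitted in both directions relative to DMSO controls.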

Experiment [16] in a line: ATG_GATA_CIS: Attagene CIS-FACTORIAL HepG2 Assay for human GATA Binding Protein (AID 2282944). To be noted: HepG2 GATA cis-element reporter, Attagene multiplex mRNA; actives raise or lower the signal. The method, boiled down:
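Reporter transcripts from a GATA cis-regulated unit, among multiplexed reporters in transfected HepG2 cells, were measured by RT-PCR with capillary electrophoresis after 24 h dosing. Induction or loss scored relative to DMSO.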

Experiment [17] is described as follows: ATG_GLI_CIS: Attagene CIS-FACTORIAL HepG2 Assay for human Zinc Finger Protein GLI1 (AID 2282945). The settings on record: HepG2, Attagene cis-factorial reporter mRNA, GLI element; actives raise or lower the signal. The method, boiled down: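 Transiently transfected HepG2 cells report endogenous transcription factor activity via cis-element-driven reporter units. After 24 h compound exposure, reporter mRNA was measured by RT-PCR with capillary electrophoresis; bidirectional fitting against DMSO baseline.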

Experiment [18] concerns the target Bile acid receptor (Homo sapiens) (UniProt Q96RI1). Kind of experiment: ATG_IR1_CIS: Attagene CIS-FACTORIAL HepG2 Assay for human Nuclear Receptor Subfamily 1 Group H Member 4 (NR1H4), IR1 submotif (AID 2282946). To be noted: IR1 reporter transcription, actives raise or lower the signal. The procedure, abridged:
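Fluorescence of capillary-separated, HpaI-digested RT-PCR reporter products gave IR1-element mRNA induction in HepG2 cells 24 h after dosing. Endogenous transcription factors drove the cis-regulated reporters; activity was fitted bidirectionally against DMSO.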

Experiment [19] in a line: ATG_AP_2_CIS: Attagene CIS-FACTORIAL HepG2 Assay for human Activator Protein 2 (AP-2) (AID 2282932). The settings on record: HepG2 AP-2 cis-reporter, Attagene transcription factor profiling; actives raise or lower the signal. The method, boiled down: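 Read-out: fluorescent reporter mRNA via RT-PCR and capillary electrophoresis, 24 h post-dose in transiently transfected HepG2. Endogenous factors drive cis-promoter reporters; gain or loss of signal fitted bidirectionally against DMSO.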

Chain of Hepatocyte nuclear factor 3-beta (Homo sapiens) (Q9Y261 whole entry, looked up): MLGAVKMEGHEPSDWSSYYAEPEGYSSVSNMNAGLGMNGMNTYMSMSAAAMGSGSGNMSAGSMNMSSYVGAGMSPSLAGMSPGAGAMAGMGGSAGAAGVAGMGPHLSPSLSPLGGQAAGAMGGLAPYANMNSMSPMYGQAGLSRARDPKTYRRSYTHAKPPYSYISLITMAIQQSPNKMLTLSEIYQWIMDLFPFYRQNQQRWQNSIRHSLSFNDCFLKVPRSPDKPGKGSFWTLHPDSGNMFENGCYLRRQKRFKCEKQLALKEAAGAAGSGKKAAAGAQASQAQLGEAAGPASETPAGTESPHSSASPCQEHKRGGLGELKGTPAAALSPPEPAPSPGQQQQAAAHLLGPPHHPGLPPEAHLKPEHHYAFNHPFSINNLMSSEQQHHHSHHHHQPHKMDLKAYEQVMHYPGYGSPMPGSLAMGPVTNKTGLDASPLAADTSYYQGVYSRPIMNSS
Chain of Transcription factor E2F1 (Homo sapiens) (Q01094 whole entry, looked up): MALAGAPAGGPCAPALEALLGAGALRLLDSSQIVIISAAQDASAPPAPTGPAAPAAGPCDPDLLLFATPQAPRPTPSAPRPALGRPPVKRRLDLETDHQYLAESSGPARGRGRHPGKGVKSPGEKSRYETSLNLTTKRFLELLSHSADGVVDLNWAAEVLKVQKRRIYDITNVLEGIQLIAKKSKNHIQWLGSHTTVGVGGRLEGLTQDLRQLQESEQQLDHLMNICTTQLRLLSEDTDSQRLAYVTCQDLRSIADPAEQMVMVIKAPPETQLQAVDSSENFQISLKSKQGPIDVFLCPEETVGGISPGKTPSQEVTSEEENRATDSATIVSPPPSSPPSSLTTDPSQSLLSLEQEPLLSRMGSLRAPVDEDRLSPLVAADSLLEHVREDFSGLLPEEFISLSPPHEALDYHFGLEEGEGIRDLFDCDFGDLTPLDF
Chain of CCAAT/enhancer-binding protein beta (Homo sapiens) (P17676 whole entry, looked up): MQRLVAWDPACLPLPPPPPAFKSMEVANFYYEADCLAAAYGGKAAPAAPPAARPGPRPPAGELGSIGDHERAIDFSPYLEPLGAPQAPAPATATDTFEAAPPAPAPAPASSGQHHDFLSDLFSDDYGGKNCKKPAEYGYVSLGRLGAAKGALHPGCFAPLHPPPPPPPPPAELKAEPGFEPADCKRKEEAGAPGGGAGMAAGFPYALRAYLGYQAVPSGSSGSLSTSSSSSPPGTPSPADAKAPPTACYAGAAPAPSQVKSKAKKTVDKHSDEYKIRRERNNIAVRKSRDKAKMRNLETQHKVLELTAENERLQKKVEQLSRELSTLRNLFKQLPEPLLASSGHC
Chain of Bile acid receptor (Homo sapiens) (Q96RI1 whole entry, looked up): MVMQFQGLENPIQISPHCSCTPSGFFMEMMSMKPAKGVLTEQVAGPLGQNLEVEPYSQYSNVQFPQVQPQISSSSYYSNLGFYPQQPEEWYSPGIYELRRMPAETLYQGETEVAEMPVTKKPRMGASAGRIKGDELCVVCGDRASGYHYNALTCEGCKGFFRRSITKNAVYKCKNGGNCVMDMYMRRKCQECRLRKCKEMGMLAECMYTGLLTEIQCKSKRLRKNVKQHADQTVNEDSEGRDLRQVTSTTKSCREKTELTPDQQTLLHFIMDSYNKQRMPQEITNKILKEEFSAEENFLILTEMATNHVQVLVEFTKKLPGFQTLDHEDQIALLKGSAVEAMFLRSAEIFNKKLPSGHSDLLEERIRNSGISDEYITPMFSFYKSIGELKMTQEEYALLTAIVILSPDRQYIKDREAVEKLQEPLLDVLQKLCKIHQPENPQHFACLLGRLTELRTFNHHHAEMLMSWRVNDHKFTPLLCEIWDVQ
Chain of Retinoic acid receptor alpha (Homo sapiens) (P10276 whole entry, looked up): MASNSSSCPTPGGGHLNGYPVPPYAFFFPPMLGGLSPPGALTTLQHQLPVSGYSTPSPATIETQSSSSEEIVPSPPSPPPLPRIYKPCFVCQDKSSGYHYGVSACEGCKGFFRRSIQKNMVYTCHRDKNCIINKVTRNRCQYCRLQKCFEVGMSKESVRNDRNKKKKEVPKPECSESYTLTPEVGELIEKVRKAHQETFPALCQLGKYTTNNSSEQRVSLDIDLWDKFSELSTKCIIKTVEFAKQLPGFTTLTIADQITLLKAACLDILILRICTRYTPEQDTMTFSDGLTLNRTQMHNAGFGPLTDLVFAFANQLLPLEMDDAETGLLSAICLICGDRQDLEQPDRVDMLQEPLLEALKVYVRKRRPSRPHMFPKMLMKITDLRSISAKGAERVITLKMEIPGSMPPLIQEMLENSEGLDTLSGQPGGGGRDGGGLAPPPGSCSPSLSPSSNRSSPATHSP

`COC(=O)c1ccc(CNS(C)(=O)=O)cc1S(=O)(=O)NC(=O)Nc1nc(OC)cc(OC)n1`: the outcome in experiment [1], in experiment [2], in experiment [3], in experiment [4], in experiment [5] and in [6] was inactive. Moreover, the compound was called inactive in experiment [7], in experiment [8], in experiment [9], in [10], in [11] and in [12]. The result in experiment [13], in [14], in experiment [15], in [16], in experiment [17] and in experiment [18] was inactive.
Take `CSC(=O)c1cccc2nnsc12`: the result in experiment [1], in [2], in [3], in experiment [4], in experiment [19] and in experiment [5] was inactive. The result in [6], in [7], in [8], in experiment [9], in experiment [10] and in [11] was inactive. For the same compound, the outcome in experiment [12], in experiment [13], in experiment [14], in experiment [15], in experiment [16] and in [17] was inactive.
In the case of `CCN(Cc1c(F)cccc1Cl)c1c([N+](=O)[O-])cc(C(F)(F)F)cc1[N+](=O)[O-]`, the outcome in experiment [1], in experiment [7], in [8], in experiment [9], in experiment [10] and in [11] was inactive. The compound was classed as inactive in experiment [13], in [14], in experiment [15], in experiment [16], in [17] and in [18]. The AC50 in experiment [2] is 10.6 µM (active); in [3], 8.45 µM (active); in experiment [4], 28.9 µM (active); in [5], 1.4 µM (active); in [6], 1.8 µM (active); in experiment [12], 1.81 µM (active).
For `CC(C)(C)[C@@H](O)[C@@H](Cc1ccc(Cl)cc1)n1cncn1`, the AC50 is 3.43 µM (active) in experiment [1]; 13.5 µM (active) in [4]; 13.7 µM (active) in [5]; 32.1 µM (active) in experiment [6]; 26.1 µM (active) in experiment [10]; 68.5 µM (active) in experiment [13]. Further, the figures for the AC50 in [15] and in [18] were 12.6 µM (active) and 41.3 µM (active), respectively. Besides, the compound was called inactive in experiment [2], in experiment [3], in experiment [19], in experiment [7], in experiment [8] and in experiment [9]. Moreover, the compound was classed as inactive in [11], in [14], in experiment [16] and in [17].
For `CCC(C)OC(=O)N1CCCCC1CCO` (stereo not drawn), the result in [1], in experiment [2], in experiment [3], in experiment [4], in experiment [5] and in experiment [6] was inactive. Besides, the compound was called inactive in [7], in [8], in experiment [9], in [10], in [11] and in [13]. Further, the compound was classed as inactive in [14], in experiment [15], in [16], in [17] and in experiment [18].
`C#CCOC(=O)[C@@H](C)Oc1ccc(Oc2ncc(Cl)cc2F)cc1`: the outcome in [1], in experiment [2], in [3], in experiment [4], in [19] and in experiment [5] was inactive. Moreover, the outcome in experiment [6], in experiment [7], in [8], in experiment [9], in experiment [10] and in experiment [11] was inactive. The result in experiment [12], in experiment [13], in [14], in experiment [15], in [16] and in experiment [17] was inactive. The compound was called inactive in experiment [18].
